The list is not random: actives were taken first. Their share in the collection is about 11%.
USP30 block: inhibitors of human USP30 deubiquitinase; inhibition, % at 25 µM; 47,000 compounds, 5.3% hits; purified USP30, Ub-rhodamine cleavage fluorescence; Ubiquitin carboxyl-terminal hydrolase 30 (Homo sapiens), Q70CQ3; AID 1645860, 2021
USP28 block: inhibitors of human USP28 deubiquitinase | Ubiquitin carboxyl-terminal hydrolase 28 (Homo sapiens), Q96RU2 | 47,000 compounds, 3% hits | purified USP28, Ub-rhodamine cleavage fluorescence, 30 min | inhibition, % at 25 µM
USP17 inh: inhibitors of human USP17 deubiquitinase | Ubiquitin carboxyl-terminal hydrolase 17-like protein 5 (Homo sapiens), A8MUK1 | purified USP17, Ub-rhodamine cleavage fluorescence, 3 h | 47,000 compounds, 6.5% hits | AID 1645855, 2021 | inhibition, % at 50 µM
Target sequence (A8MUK1 whole entry, looked up): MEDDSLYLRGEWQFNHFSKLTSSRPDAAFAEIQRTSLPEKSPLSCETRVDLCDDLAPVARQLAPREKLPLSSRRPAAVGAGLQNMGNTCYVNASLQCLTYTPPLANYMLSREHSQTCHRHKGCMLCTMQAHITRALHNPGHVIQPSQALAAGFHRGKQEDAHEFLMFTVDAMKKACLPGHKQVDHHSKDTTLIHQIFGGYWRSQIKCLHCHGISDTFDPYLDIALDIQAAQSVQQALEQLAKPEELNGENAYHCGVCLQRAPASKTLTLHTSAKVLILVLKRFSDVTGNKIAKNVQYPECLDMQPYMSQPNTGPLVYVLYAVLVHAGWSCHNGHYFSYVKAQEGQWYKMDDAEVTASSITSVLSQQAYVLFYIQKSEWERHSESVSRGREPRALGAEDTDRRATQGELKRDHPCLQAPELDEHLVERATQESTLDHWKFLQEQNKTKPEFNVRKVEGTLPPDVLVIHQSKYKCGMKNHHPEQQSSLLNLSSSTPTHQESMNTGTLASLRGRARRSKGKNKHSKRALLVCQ
The depositor's hits bear a star. Rule as the data show it: active = inhibition above about 30%; inactive = the rest.

Screening Cc1ccc2cc(CNC3CCCCC3)c(=O)[nH]c2c1C returned USP30 block 2, USP28 block 1 and USP17 inh -4.
For Cc1cccc(NC(=O)CSc2nnc(-c3n[nH]c4c3CCC4)n2N)c1C the results were USP30 block 38*, USP28 block 9 and USP17 inh 67*.
For Cc1cccc(C(=O)NCCc2nc3ccccc3n2Cc2ccccc2F)c1 the results were USP30 block -5, USP28 block 2 and USP17 inh 17.
`O=C(Nc1nnc(-c2ccc(F)cc2)s1)c1c(F)cccc1F` gave USP30 block 26, USP28 block 11 and USP17 inh 41*.
CC1(C(=O)O)Oc2ccccc2NC1=O (stereo not drawn) was read as USP30 block 14, USP28 block 0 and USP17 inh 1.
For COCCCNC(=O)c1ccc(Cn2c(=O)c3ccccc3n(CC(=O)NCc3ccco3)c2=O)cc1 the results were USP30 block -5, USP28 block -3 and USP17 inh -34.
COc1ccc(NC(=O)CCOc2ccccc2C)cc1S(=O)(=O)Nc1cc(C)ccc1Br was read as USP30 block 35*, USP28 block 25 and USP17 inh 6.
For CC1=NS(=O)(=O)c2cccnc2N1c1ccc(C(C)C)cc1 the results were USP30 block -11, USP28 block -6 and USP17 inh -6.
Cc1cc(C)n(CC(=O)Nc2ccc(F)cc2)c1-c1nc(C(C)C)no1 was read as USP30 block 10 and USP28 block 6.
COc1ccc(Cl)cc1NC(=O)CN1C(=O)CC(c2ccccc2)S(=O)(=O)c2ccccc21 (stereo not drawn) was read as USP30 block 11, USP28 block 12 and USP17 inh 12.
`Cc1ccccc1C(=O)c1ccc(C(=O)NC2CCCCCC2)[nH]1` gave USP30 block 52*, USP28 block 4 and USP17 inh 14.
`O=C(NCc1ccccn1)c1nc(-c2ccc3cc[nH]c3c2)no1` gave USP30 block 0, USP28 block 0 and USP17 inh 0.
For CCS(=O)(=O)N1CCC2(C=Cc3ccc(F)cc32)CC1 the results were USP17 inh 0.
Screening O=C(Nc1ccc(N2CCCCC2)cc1)C1CCN(S(=O)(=O)c2ccc3c(c2)OCCCO3)CC1 returned USP30 block -44, USP28 block -16 and USP17 inh 5.
For COc1ccccc1/C=C(\C(=O)N1CCN(c2ccccc2)CC1)c1ccccc1 the results were USP30 block 35*, USP28 block 14 and USP17 inh 7.
For Cc1ccc(N2CCCn3c2nc2c3c(=O)n(CCCc3ccccc3)c(=O)n2C)cc1 the results were USP30 block 14, USP28 block 1 and USP17 inh 0.
Screening COc1ccc(CCNC(=O)c2ccc(CSc3nc4ccncc4[nH]3)cc2)cc1OC returned USP30 block -9, USP28 block 34* and USP17 inh -17.
Screening O=C(CCc1ccc(S(=O)(=O)N2CCOCC2)cc1)Nc1ccc2c(c1)OCO2 returned USP30 block 3, USP28 block 19 and USP17 inh 7.
`O=S(=O)(c1ccc(Cl)cc1)N1CCN(c2ccnc3cc(Cl)ccc23)CC1` gave USP30 block 30*, USP28 block 7 and USP17 inh 7.
Screening COc1cccc(NC(=O)Cn2c(=O)n(CCCC(=O)NCc3ccco3)c(=O)c3ccccc32)c1 returned USP30 block 7, USP28 block 15 and USP17 inh 44*.
Screening O=C(NC1CCCCC1)C1CCCN(c2nnc3ccccn23)C1 (stereo not drawn) returned USP30 block 26, USP28 block 4 and USP17 inh 13.
Screening CC1(C)C(=O)Nc2ccccc2N1C(=O)COc1ccc(-c2nnco2)cc1 returned USP30 block 9, USP28 block -1 and USP17 inh 4.
CC(OC(=O)c1cc(=O)[nH]c2ccccc12)C(=O)Nc1ccc(F)cc1Cl (stereo not drawn) was read as USP30 block 12, USP28 block 19 and USP17 inh 45*.
For CCc1cccc(CC)c1NC(=O)COC(=O)c1cc2cccc(OC)c2oc1=O the results were USP30 block 39*, USP28 block 4 and USP17 inh 90*.
Screening Cc1cccc(C(=O)OCC(=O)Nc2ccc3[nH]c(=O)[nH]c3c2)c1C returned USP30 block 52*, USP28 block 40* and USP17 inh 40*.
For Cc1cc(C)c(NC(=O)Cn2c(SCc3cccc(F)c3)nc3cccnc32)c(C)c1 the results were USP30 block 73*, USP28 block 40* and USP17 inh 64*.
Screening CCCNC(=O)c1ccc2ccc(N3CCN(c4ncccn4)CC3)n2c1 returned USP30 block -227, USP28 block -69 and USP17 inh -60.
`COc1cccc(O[C@@H]2C[C@@H](NC(=O)c3ccnn3C)[C@H](O)[C@H]2O)c1` gave USP30 block 7, USP28 block 13 and USP17 inh 0.
Cc1cc(N2CCOCC2)nc2ccc(NC(=O)CCC(=O)NCc3ccc(F)cc3)cc12 was read as USP30 block -2, USP28 block -7 and USP17 inh 4.
For CCOc1cc(N2CCOCC2)c(OCC)cc1NC(=O)COC(=O)c1ccc2ncsc2c1 the results were USP30 block 2, USP28 block -3 and USP17 inh 4.
Screening O=S(=O)(c1ccccc1)c1nnn2c1nc(Nc1ccc(F)cc1)c1ccccc12 returned USP30 block 17, USP28 block 0 and USP17 inh 5.
Cc1ccc(-c2nsc(NC(=O)COc3ccccc3C)n2)cc1 was read as USP30 block -188, USP28 block -13 and USP17 inh -19.
For Cc1c2oc3c(C)ccc(C(=O)N[C@@H]4C(=O)N[C@H](C(C)C)C(=O)N5CCC[C@H]5C(=O)N(C)CC(=O)N(C)[C@@H](C(C)C)C(=O)O[C@@H]4C)c3nc-2c(C(=O)N[C@@H]2C(=O)N[C@H](C(C)C)C(=O)N3CCC[C@H]3C(=O)N(C)CC(=O)N(C)[C@@H](C(C)C)C(=O)O[C@@H]2C)c(N)c1=O the results were USP30 block -158, USP28 block -40 and USP17 inh 35*.
Screening COc1ccccc1C1NC2=NCN(C(C)C)CN2c2nc3ccccc3n21 (stereo not drawn) returned USP30 block 19, USP28 block 3 and USP17 inh 8.
`N#Cc1ccc(NC(=O)C2CC(=O)N(Cc3ccccc3)C2)cc1` (stereo not drawn) gave USP30 block -10, USP28 block -4 and USP17 inh -2.
For CN1CC[C@@H]2Oc3ccccc3S(=O)(=O)N(C)[C@H]2CC1 the results were USP30 block -57, USP28 block -9 and USP17 inh -31.
Screening COc1ccc(NC(=O)c2ccc(Nc3nnc(C)c4ccccc34)cc2)cc1 returned USP30 block 17, USP28 block 66* and USP17 inh 23.
`O=C(COc1ccc(Cl)cc1)NCc1nnc(SCC(=O)NCc2ccc3c(c2)OCO3)o1` gave USP30 block 26, USP28 block 0 and USP17 inh 70*.
Screening Cc1nn2c(C)c(C(=O)NCc3ccc(N(C)C)cc3)cnc2c1-c1ccccc1 returned USP30 block -30, USP28 block 0 and USP17 inh 3.

High-throughput results: PubChem BioAssay, Buhrlage Lab, Dana-Farber Cancer Institute and Novartis Institutes for BioMedical Research (Cambridge, Mass)
